Shown are actives, neighbours in structure and some others; about 7.3% of the full set was active somewhere.
SMN2 splice up: SMN2 splice variant enhancement. HEK293 SMN2-luciferase splicing reporter, luminescence, 30-36 h. Potency, µM (doses to about 46.1 µM), most hits filed as activators. 210,000 tested, 2.8% active; further: nearly all actives have a fitted effect of over 55% in size
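qHTS luciferase splicing reporter: luminescence rises when SMN2 exon 7 is included in transfected HEK293 cells. Compound exposure lasted 30-36 h at 37C, with 4.5 mM final sodium butyrate as control, followed by a ONE-Glo read.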
NPC1 promoter act: activates the NPC1 promoter; Huh7 NPC1 promoter luciferase reporter, 24 h; Potency, µM (doses to about 9.22 µM), usual class: activators; 320,000 tested, 2.4% active; AID 485313; further: nearly all actives have a fitted effect of over 60% in size
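Readout is luciferase luminescence, reflecting NPC1 promoter activation in stably transfected Huh7 cells after 24 h compound exposure at 37 °C in reduced-serum medium with 10% FBS.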
FLuc counter: firefly luciferase modulation, counter-screen for miR-21 project | purified FLuc, Km substrates, luminescence inhibition | Potency, µM (doses to about 57.5 µM), usual class: inhibitors | 360,000 tested, 6.9% active | AID 588342; further: nearly all actives have a fitted effect of over 55% in size
Target sequence (P08659 whole entry, looked up): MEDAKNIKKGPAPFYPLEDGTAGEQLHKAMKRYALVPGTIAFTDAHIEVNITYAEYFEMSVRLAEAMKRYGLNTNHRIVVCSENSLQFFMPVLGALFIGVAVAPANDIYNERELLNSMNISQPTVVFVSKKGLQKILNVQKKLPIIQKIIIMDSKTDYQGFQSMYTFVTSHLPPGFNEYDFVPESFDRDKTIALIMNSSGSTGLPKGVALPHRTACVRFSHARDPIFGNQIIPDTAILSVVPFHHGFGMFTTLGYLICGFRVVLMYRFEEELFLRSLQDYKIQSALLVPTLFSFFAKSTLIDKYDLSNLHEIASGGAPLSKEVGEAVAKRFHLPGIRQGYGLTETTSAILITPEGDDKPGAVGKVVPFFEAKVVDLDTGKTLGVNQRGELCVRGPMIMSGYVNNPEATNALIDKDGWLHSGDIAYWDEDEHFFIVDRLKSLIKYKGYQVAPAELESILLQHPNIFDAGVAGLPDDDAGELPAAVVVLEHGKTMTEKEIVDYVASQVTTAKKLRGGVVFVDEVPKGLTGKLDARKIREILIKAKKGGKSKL
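Purified P. pyralis luciferase, 10 nM final, with Km-level 10 uM D-luciferin and 10 uM ATP in 50 mM Tris acetate pH 7.5, 10 mM Mg acetate, 0.01% Tween-20, 0.05% BSA; 6-point qHTS titration about 60 µM downward; luminescence read.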
p53 reactivator: restores transcriptional activity of mutant p53 | H1299 p53-A138V BP100-luciferase reporter, luminescence, 24 h | 320,000 tested, 0.063% active | Potency, µM (top dose mostly 92.2 µM), actives largely listed as activators; further: nearly all actives have a fitted effect of over 45% in size
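p53-null H1299 cells stably carrying temperature-sensitive p53-A138V and a BP100-luciferase reporter were pinned with compounds (4-point, 1:5 series) and held 24 hrs at 37 deg C. Luminescence was read 10 min after detection reagent.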
Rab9 prom act: activates the Rab9 promoter; Huh7 Rab9 promoter-luciferase reporter, luminescence, 24 h; Potency, µM (highest dose often 9.22 µM), most hits filed as activators; 320,000 tested, 2.8% active; AID 485297; further: nearly all actives have a fitted effect of over 60% in size
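Stable Rab9-luc Huh7, 1500 cells/well, 2 h settle; cmpd in DMSO, 24 h, 37 °C/5% CO2; luciferase reagent 10 min RT; luminescence.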
ELG1 genotox: genotoxicity induction in ELG1-luciferase HEK293T cells | 330,000 tested, 1.3% active | Potency, µM (top dose mostly 46 µM), hits mostly activators | HEK293T ELG1-luciferase reporter, luminescence, 16 h | AID 504466; further: nearly all actives have a fitted effect of over 60% in size
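Luminescence read-out: rising ELG1-luciferase signal, reflecting elevated ELG1 protein under genetic stress, flags genotoxic compounds. Cells were treated for 16 hr at 37 °C before ONE-Glo detection.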
A number is an active result; n = inactive; u = inconclusive; x = no result shown; [ ] = remark or other dose. The call rests on the fitted dose curve; in most records, active means well fitted curve in the direction sought with a large enough effect; inconclusive means small, poorly fitted or top-dose-only effect, or another doubt; inactive means no such curve, though single readings can be large; an effect the other way counts as inactive or inconclusive.

SMILES	SMN2 splice up	NPC1 promoter act	FLuc counter	p53 reactivator	Rab9 prom act	ELG1 genotox
Cc1oc(C(=O)Nc2ccc(O)cc2)cc1COc1ccccc1	u	n	u	n	n	u
CCOC(=O)CNC(=O)CSc1nc(-c2ccc(C)cc2)ns1	n	n	12µM	n	n	n
CCOc1ccc(C(=O)COC(=O)CC)cc1	n	n	5.36µM	n	n	n
O=C(CSc1ncc(S(=O)(=O)c2ccc(Cl)cc2)c(=O)[nH]1)Nc1ccc2c(c1)OCCO2	n	x	12µM	x	x	x
Cc1ccc(C(=O)Nc2ccc(S(=O)(=O)Nc3onc(C)c3C)cc2)cc1	n	x	12µM	x	x	x
N#C/C(=C\c1ccc[nH]1)C(=O)Nc1ccccc1F	x	1.26µM	u	u	0.501µM	11.6µM
O=C(COC(=O)c1cc(=O)[nH]c2ccccc12)c1cccs1	x	n	12µM	n	n	n
CCOc1cccc2cc(-c3nc4ccc(C(=O)O)cc4[nH]3)c(=O)oc12	x	u	0.379µM	x	u	x
O=[N+]([O-])c1cccc(-c2nc(-c3ccccn3)no2)c1	x	0.71µM	4.8µM	n	0.4µM	u
COc1ccc(OCC(=O)N/N=C/c2cccn2-c2cccc(C(=O)O)c2)cc1	x	n	13.5µM	n	n	n
Nc1nc(-c2ccc(Oc3ccccc3)cc2)cs1	x	u	13µM	n	u	u
COc1cc(NC(=O)c2cc3nc(C)cc(C)n3n2)c(OC)cc1Cl	11µM	2.5µM	3µM	u	1.3µM	u
O=C(CSc1ncccc1C(=O)Oc1ccccc1Cl)Nc1ccccc1Cl	x	x	n	x	x	x
CCc1nnc2c(N3CCN(c4cccc(C(F)(F)F)c4)CC3)nc3ccccc3n12	x	x	n	x	x	x
CCCn1c(SC2C(=O)CC(C)(C)CC2=O)nc2c1c(=O)n(C)c(=O)n2C	n	n	n	n	n	n
COc1ccc(OC)c(C(=O)COC(=O)c2cccnc2SC)c1	x	n	n	n	n	n
CCOc1ccc(NCc2nc3ccccc3n2CCOc2ccccc2)cc1	n	u	12µM	u	n	u
C/C(=N\NC(=O)c1ccn(C)n1)c1cccc(NC(=O)c2ccncc2)c1	n	n	15µM	n	n	n
Cc1ccc(S(=O)(=O)c2nc(-c3cccs3)oc2SCc2ccc(F)cc2)cc1	n	x	n	x	x	x
Cn1c(C(=O)N2CCc3ccccc3C2)cc2oc3ccccc3c21	22.4µM	n	10.7µM	u	u	u
O=[N+]([O-])c1ccc(Nc2nc3ccccc3s2)cc1	n[9.22 µM]	x	x	x	x	x
c1ccc2nc(-c3nc4ccccc4[nH]3)ccc2c1	0.4µM	2.8µM	0.3µM	n	0.63µM	x
O=C(NCCc1ccc(Cl)cc1)c1ccc2ccccc2n1	x	n	u	n	n	u
COc1ccc(CNC(=O)Cc2c(C)c3ccc(O)cc3oc2=O)cc1	n	x	7.6µM	x	x	x
CCOC(=O)C1CCC(CN(Cc2c(Cl)cccc2Cl)S(=O)(=O)c2ccc(Cl)cc2)CC1 (configuration not stated)	x	x	n	x	x	x
SMILES	SMN2 splice up	NPC1 promoter act	FLuc counter	p53 reactivator	Rab9 prom act	ELG1 genotox
CN(C)c1ccc(C=Nc2ccc(N(C)C)cc2)cc1	n	n	8.5µM	40µM	n	u
Cc1ccc(N2CC(NC(=O)C3CCCC3)CC2=O)cc1C (configuration not stated)	x	x	n	x	x	x
Cc1cc(/C=C\c2nc(O)c([N+](=O)[O-])c(=O)[nH]2)c(C)n1-c1ccccc1	n	n	11µM	n	n	n
O=C(COc1cccnc1[N+](=O)[O-])NCc1ccccc1	x	n	n	n	n[1.84 µM]	n
CSC1=NSC2=NC(=O)/C(=C\c3cccs3)C(=N)N12	0.5µM	3.5µM	9.5µM	u	1.4µM	u
Cc1cccc(N(CC(=O)NCCSCc2ccc(Cl)cc2)S(C)(=O)=O)c1C	n	x	n	x	x	x
CCCc1cc(C(=O)Nc2ccc(F)cc2F)no1	n	n	10.7µM	u	u	11.6µM
O=C(Nc1ncc(Cc2cccc(Cl)c2Cl)s1)C1CCCO1 (configuration not stated)	16µM	u	11µM	n	3.5µM	16µM
COc1ccccc1NS(=O)(=O)c1cccc(C(=O)N/N=C/c2ccccc2OCC(=O)O)c1	n	n	n	n	n	n
CCOc1ccc(N2CC(c3nc4ccccc4n3CCCOc3ccccc3)CC2=O)cc1 (configuration not stated)	n	x	u	x	x	x
CC(=O)Nc1ccc(NC(=O)CCc2c(C)nc3c(c(C)nn3-c3ccc(C)cc3)c2C)cc1	n	x	n	x	x	x
O=C(NCc1ccccc1)c1cc2ccc(O)cc2oc1=O	x	u	12µM	u	3.16µM	u
COc1ccc(CNC(=O)C2CCN(C(=O)[C@@H]3Cc4ccccc4CN3)CC2)cc1	x	n	n	n	n	n
O=C(Nc1ccc(O)c(-c2nc3ccccc3o2)c1)c1ccco1	n	x	n	x	x	x
C=C(C)C1CC=C(C)/C(=N/NC(=O)c2cccs2)C1 (configuration not stated)	u	u	4.8µM	u	u	u
COC(=O)c1ccc(COc2ccccc2/C=C(\C#N)C(=O)Nc2ccc(C)cc2)cc1	n	u	8.5µM	u	2.8µM	21µM
COc1ccc(S(=O)(=O)N2CCC(N3CCN(Cc4ccc(F)cc4)C(=O)C3=O)CC2)cc1	x	x	n	x	x	x
Cc1nc2nc(NCc3ccc(Cl)cc3)[nH]n2c(=O)c1Cc1ccccc1	n	x	u	x	x	x
COc1ccccc1N1CCN(c2nc3ccccc3n3cnnc23)CC1	n	x	n	x	x	x
O=C(NCCC1=CCCCC1)c1ccc([N+](=O)[O-])cc1	2.8µM	1.1µM	5.4µM	u	0.63µM	u
Cc1ccccc1C(=O)NC(=S)Nc1ccccc1C(=O)O	n	n	n	n	n	n
COCC(=O)N1CCC2(CC1)CN(C(c1ccccc1)c1ccccc1)C2	n	x	x	x	x	x
N/C(=N/OC(=O)c1ccccc1F)c1nonc1N	n	n	4.8µM	n	n	n
CSc1ccc(CCNC(=O)c2ccc(-n3c(C)cc4c3CCCC4)cc2)cc1	x	x	n	x	x	x
C[C@]12CCC(=O)C=C1CCC1C2C(=O)C[C@]2(C)C1CC[C@]2(O)C(=O)CO (some centres not stated)	n	x	x	x	x	x
SMILES	SMN2 splice up	NPC1 promoter act	FLuc counter	p53 reactivator	Rab9 prom act	ELG1 genotox
CC1Cc2cc(/C(O)=C3/C(=O)C(=O)N(CCN4CCOCC4)C3c3cccc(O)c3)ccc2O1 (configuration not stated)	n	n	21.3µM	u	n	n
COc1ccc(-c2cn3cc(C(=O)NN)ccc3n2)cc1	x	u	7.57µM	n	0.316µM	u
CCc1ccc(-c2cc(C(=O)NCCCn3ccnc3)c3ccccc3n2)s1	n	n	4.78µM	n	n	u
CCC(Cc1ccccc1)NC(=O)c1csc2c1CCCCC2 (configuration not stated)	n	x	n	x	x	x
C[C@H](NC(=O)CNC(=O)[C@@H](NC(=O)[C@H](Cc1ccccc1)NC(=O)CNC(=O)CNC(=O)[C@@H](N)Cc1ccccc1)[C@@H](C)O)C(=O)N[C@@H](CCCN=C(N)N)C(=O)N[C@@H](CCCCN)C(=O)N[C@@H](CO)C(=O)N[C@@H](C)C(=O)N[C@@H](CCCN=C(N)N)C(=O)N[C@H](CN)CCCCN	n	x	x	x	x	x
N/C(=N\OC(=O)c1cccc(Br)c1)c1ccccn1	x	3.5µM	0.43µM	n	4µM	u
COC(=O)c1ccc2c(c1)C(C)(C)C(/C=C/c1ccc(O)cc1)=[N+]2C	n	n	13.5µM	n	n	u
COc1ccccc1OCC(=O)NC1CCSc2ccccc21 (configuration not stated)	x	n	n	n	n	n

Assay outcomes (PubChem)
